# Several values for one entry are separate records, joined by “and”; a condition that tells them apart may be missing. Equal entries are not always repeated. Activity calls are given as the source filed them.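 The calls were made as follows, unless noted: active = thallium flux through the channel raised or lowered by more than 3 SD from vehicle-only wells, actives on both sides; inactive = the rest.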
# How the values were obtained:
# [1] = blockers of polyQ-driven CASP3 activation – cell-based (AID 1583); settings: polyglutamine-induced caspase-3 activation, cell assay; stronger effect = higher value;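 tested at 10 µM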
# [2] = yeast 75Q aggregation reduction – 75Q-TubU reporter (AID 1593); settings: Yeast 75Q polyglutamine aggregation reporter
# [3] = blockers of cytochrome c efflux from mitochondria – biochemical, purified mitochondria (AID 1603); settings: stronger effect = lower value;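 also: mouse liver mitochondria challenged with calcium chloride; signal normalized to the plate average as 100%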
# [4] = polyglutamine aggregate formation blockers (AID 1604); settings: polyglutamine-induced protein aggregation inhibition assay; stronger effect = higher value; tested at 2.5 µM
# [5] = glutamate transport activators, MN-1 cells, MN-1 cell line (AID 1612); settings: MN-1 motor neuron cells, stronger effect = higher value;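 also: tested at 1 µM final; 0% = mean of DMSO vehicle wells on each plate; positive means more glutamate uptake than control and negative means less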
# [6] = galactose survival enhancers in mitochondrial complex I cybrids – cell-based, galactose medium, ATP luminescence, primary screen (AID 1645843;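 active = z-score of at least 1.8 in each of two replicates, scored against plate mean and spread of sample wells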;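 also: positive z means more ATP and so rescue of galactose-driven cybrid death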); settings: complex I mutant cybrid cells, 72 h, stronger effect = higher value
# F380Y/beta4 = experiment: BK channel mutant inhibitors and activators – cell-based, U2OS BacMam, thallium flux, beta subunits, selectivity assay, profiling panel (AID 1259406); settings: U2OS BacMam BK variants, at 30 µM;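 also: initial slope of Thallos dye fluorescence rise after thallium is added; log ratio against the mean of 0.3% DMSO vehicle wells on the same plate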
# [7] = biological target: Calcium-activated potassium channel subunit alpha-1 (Homo sapiens) + Leucine-rich repeat-containing protein 26 (Homo sapiens) (UniProt Q12791+Q2I0M4); experiment: as above; settings: U2OS BacMam BK variants, F380Y/Slo1WT/gamma1, at 30 µM
# R275C = experiment: as above; settings: U2OS BacMam BK variants, at 30 µM
# R275C/beta1 = experiment: as above; settings: U2OS BacMam BK variants, at 30 µM
# R275C/beta2Delta = experiment: as above; settings: U2OS BacMam BK variants, at 30 µM
# R275C/beta4 = experiment: as above; settings: U2OS BacMam BK variants, at 30 µM
# R275C/Slo1WT/beta2 = experiment: as above; settings: U2OS BacMam BK variants, at 30 µM
# [8] = signal quenchers or enhancers, Cy5 substrate/SSB – biochemical, NIH Clinical Collection, E. coli SSB, artefact control for HCV NS3 helicase inhibitor project (AID 743268; call rule not given here); settings: Cy5-oligo bound E. coli SSB, fluorescence interference
# [9] = tested on: Hepatitis C virus NS3 helicase; experiment: blockers of NS3h binding to DNA – biochemical, fluorescence polarization, NIH Clinical Collection, primary screen (AID 743270; call rule not given here); settings: NS3 helicase binding to Cy5-dT15 DNA, stronger effect = higher value, concentration not given here
# [10] = biological target: Single-stranded DNA-binding protein (Escherichia coli (strain K12)) (UniProt P0AGE0); experiment: SSB-ssDNA binding inhibitors – biochemical, fluorescence polarization, NIH Clinical Collection, counter-screen for HCV NS3 helicase inhibitor project (AID 743271; in the data active = inhibition above about 28%); settings: E. coli SSB-DNA binding, stronger effect = higher value, concentration not given here
# [11] = compounds distorting NS3 helicase fluorescence signal – biochemical, NIH Clinical Collection, artefact control for HCV NS3 helicase inhibitor project (AID 743272; call rule not given here;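 also: HCV NS3 helicase with a Cy5 labelled single stranded DNA probe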); settings: fluorescence interference counterscreen, HCV NS3 helicase assay; stronger effect = lower value
# [12] = growth inhibition, single agent or in combination, cell-based, chromothripsis tumors, cisplatin or BGB combos (AID 1671449; in the data active = inhibition above about 80%;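 also: cells exposed for 96 hours; 0% = vehicle DMSO and 100% = killing by high DMSO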); settings: LFS_MB_P medulloblastoma cells
# [13] = growth inhibition, single agent and combos, cell-based, chromothripsis tumors, cisplatin or BGB combos (AID 1671450; in the data active = inhibition above about 80%;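 also: cells exposed to compound for four days; 0% = vehicle DMSO and 100% = cell killing by high DMSO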); settings: HDN33 neuroblastoma cells, stronger effect = higher value
# [14] = growth inhibition, single agents and combos, HTB85, cell-based, BGB or cisplatin IC20 combos, synergistic combos for chromothripsis tumors (AID 1671453; in the data active = inhibition above about 80%;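 also: cells exposed for 96 hours before readout; 0% = vehicle DMSO and 100% = high DMSO killing control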); settings: HTB85 osteosarcoma cells, drug combinations, stronger effect = higher value
# [15] = at 0.5 µM, stronger effect = higher value
# [16] = measured here: combination with BGB IC20, at 0.005 µM
# [17] = measured here: combination with BGB IC40, at 0.005 µM
# [18] = measured here: combination with BGB IC40, at 0.05 µM
# [19] = measured here: combination with cisplatin, at 0.5 µM, stronger effect = higher value
# [20] = measured here: combination with cisplatin, at 5 µM, stronger effect = higher value
# [21] = measured here: with BGB IC20 combination, at 0.5 µM
# [22] = measured here: with cisplatin IC20 combination, at 0.5 µM
# [23] = measured here: with BGB IC20, at 0.5 µM
# [24] = measured here: with BGB IC20, at 5 µM
# [25] = measured here: with cisplatin IC20, at 0.5 µM
# [26] = measured here: with cisplatin IC20, at 5 µM
# Sequence of Calcium-activated potassium channel subunit alpha-1 (Homo sapiens) + Leucine-rich repeat-containing protein 26 (Homo sapiens) (Q2I0M4 whole entry, looked up, one chain of several): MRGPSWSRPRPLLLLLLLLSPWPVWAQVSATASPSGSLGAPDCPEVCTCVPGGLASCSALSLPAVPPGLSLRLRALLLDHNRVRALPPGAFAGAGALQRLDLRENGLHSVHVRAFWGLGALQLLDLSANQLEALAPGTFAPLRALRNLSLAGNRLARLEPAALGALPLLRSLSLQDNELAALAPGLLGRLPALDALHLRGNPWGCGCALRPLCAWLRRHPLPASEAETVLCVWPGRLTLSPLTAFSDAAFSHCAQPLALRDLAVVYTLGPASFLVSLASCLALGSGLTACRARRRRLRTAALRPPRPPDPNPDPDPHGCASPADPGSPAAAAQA
structure (smiles),measurement,setting,value
CC(C)Cc1ccc(C(C)C(=O)O)cc1 (centres undefined),inhibition,[1],-4.83%
same,score,[2],0.01
same,cytochrome c release ratio,[3],0.94
same,inhibition of aggregation,[4],47.1%
same,glutamate uptake change,[5],16.3%
same,z-score,[6],0.975 (inactive) and -0.01 (inactive) and 0.46 (inactive)
same,log fold change Tl+ flux,F380Y/beta4,0.0254 (inactive)
same,log fold change Tl+ flux,[7],-0.0267 (inactive)
same,log fold change Tl+ flux,R275C,0.00709 (inactive)
same,log fold change Tl+ flux,R275C/beta1,-0.00083 (inactive)
same,log fold change Tl+ flux,R275C/beta2Delta,-0.00841 (inactive)
same,log fold change Tl+ flux,R275C/beta4,-0.0471 (inactive)
same,log fold change Tl+ flux,R275C/Slo1WT/beta2,0.0328 (inactive)
N[C@@H]1CONC1=O,inhibition,[1],3.67%
same,score,[2],1.72
same,cytochrome c release ratio,[3],0.8
same,inhibition of aggregation,[4],65.4%
same,glutamate uptake change,[5],-3.66%
same,fluorescence ratio,[8],0.99 (inactive) and 1.05 (inactive)
same,inhibition,[9],5.94% (inactive) and -1.36% (inactive)
same,inhibition,[10],2.98% (inactive) and 0.29% (inactive)
same,fluorescence ratio,[11],0.95 (inactive) and 1.03 (inactive)
same,z-score,[6],0.55 (inactive) and 0.975 (inactive)
same,log fold change Tl+ flux,F380Y/beta4,0.0351 (inactive)
same,log fold change Tl+ flux,[7],-0.0244 (inactive) and 0.0135 (inactive)
same,log fold change Tl+ flux,R275C,-0.00755 (inactive) and 0.0374 (inactive)
same,log fold change Tl+ flux,R275C/beta1,0.00647 (inactive) and 0.0301 (inactive)
same,log fold change Tl+ flux,R275C/beta2Delta,0.0216 (inactive) and -0.0265 (inactive)
same,log fold change Tl+ flux,R275C/beta4,0.00356 (inactive)
same,log fold change Tl+ flux,R275C/Slo1WT/beta2,-0.00809 (inactive)
CN=C(NC#N)NCCSCc1nc[nH]c1C,inhibition,[1],15.1%
same,score,[2],1.08
same,cytochrome c release ratio,[3],1.04
same,inhibition of aggregation,[4],58.9%
same,glutamate uptake change,[5],-5.55%
same,fluorescence ratio,[8],0.98 (inactive)
same,inhibition,[9],-3.18% (inactive)
same,inhibition,[10],-2% (inactive)
same,fluorescence ratio,[11],0.94 (inactive)
same,log fold change Tl+ flux,F380Y/beta4,0.031 (inactive)
same,log fold change Tl+ flux,[7],0.0464 (inactive)
same,log fold change Tl+ flux,R275C,0.00692 (inactive)
same,log fold change Tl+ flux,R275C/beta1,-0.0361 (inactive)
same,log fold change Tl+ flux,R275C/beta2Delta,0.00462 (inactive)
same,log fold change Tl+ flux,R275C/beta4,0.0223 (inactive)
same,log fold change Tl+ flux,R275C/Slo1WT/beta2,0.0339 (inactive)
CCN(Cc1ccncc1)C(=O)C(CO)c1ccccc1 (centres undefined),inhibition,[1],24.2%
same,score,[2],1.22
same,cytochrome c release ratio,[3],1.14
same,inhibition of aggregation,[4],87%
same,glutamate uptake change,[5],-2.09%
same,fluorescence ratio,[8],1.06 (inactive)
same,inhibition,[9],-2.27% (inactive)
same,inhibition,[10],-5.05% (inactive)
same,fluorescence ratio,[11],1.03 (inactive)
same,log fold change Tl+ flux,F380Y/beta4,-0.0208 (inactive)
same,log fold change Tl+ flux,[7],0.00211 (inactive)
same,log fold change Tl+ flux,R275C,-0.035 (inactive)
same,log fold change Tl+ flux,R275C/beta1,0.0151 (inactive)
same,log fold change Tl+ flux,R275C/beta2Delta,0.0198 (inactive)
same,log fold change Tl+ flux,R275C/beta4,0.0153 (inactive)
same,log fold change Tl+ flux,R275C/Slo1WT/beta2,0.0191 (inactive)
NCCc1ccc(O)c(O)c1,inhibition,[1],12.5%
same,score,[2],1.44
same,cytochrome c release ratio,[3],0.92
same,inhibition of aggregation,[4],81.4%
same,glutamate uptake change,[5],17.9%
same,fluorescence ratio,[8],0.93 (inactive)
same,inhibition,[9],-5.91% (inactive)
same,inhibition,[10],-2% (inactive)
same,fluorescence ratio,[11],0.96 (inactive)
same,z-score,[6],-1.03 (inactive) and -1.31 (inactive)
same,log fold change Tl+ flux,F380Y/beta4,0.00195 (inactive)
same,log fold change Tl+ flux,[7],-0.0022 (inactive)
same,log fold change Tl+ flux,R275C,0.00996 (inactive)
same,log fold change Tl+ flux,R275C/beta1,-0.0871 (inactive)
same,log fold change Tl+ flux,R275C/beta2Delta,0.0238 (inactive)
same,log fold change Tl+ flux,R275C/beta4,0.0461 (inactive)
same,log fold change Tl+ flux,R275C/Slo1WT/beta2,0.00323 (inactive)
CC(=O)OCC(CCn1cnc2cnc(N)nc21)COC(C)=O,fluorescence ratio,[8],1.06 (inactive)
same,inhibition,[9],-1.98% (inactive)
same,inhibition,[10],-4.72% (inactive)
same,fluorescence ratio,[11],0.99 (inactive)
same,z-score,[6],0.72 (inactive) and 0.425 (inactive) and 0.32 (inactive)
same,inhibition,[12]; [15],-15.4% (inactive)
same,inhibition,[12]; [16],-4.33%
same,inhibition,[12]; [17],-16.3%
same,inhibition,[12]; [18],-21.9%
same,inhibition,[12]; [19],-33%
same,inhibition,[12]; [20],-20.4%
same,inhibition,"[13]; BGB combo, at 5 µM",-6.25%
same,inhibition,[13]; at 0.5 µM,-3.67% (inactive)
same,inhibition,"[13]; cisplatin combo, at 5 µM",8.87%
same,inhibition,[13]; [21],-10.2%
same,inhibition,[13]; [22],4.72%
same,inhibition,"[13]; single agent, at 5 µM",-14.6%
same,inhibition,[14]; at 0.5 µM,-2.55% (inactive)
same,inhibition,[14]; [23],-18%
same,inhibition,[14]; [24],-24.7%
same,inhibition,[14]; [25],0.506%
same,inhibition,[14]; [26],-48.5%
same,inhibition,"[14]; single agent, at 5 µM",-10%
same,log fold change Tl+ flux,F380Y/beta4,0.0232 (inactive)
same,log fold change Tl+ flux,[7],0.0418 (inactive)
same,log fold change Tl+ flux,R275C,-0.0357 (inactive)
same,log fold change Tl+ flux,R275C/beta1,0.0343 (inactive)
same,log fold change Tl+ flux,R275C/beta2Delta,-0.0321 (inactive)
same,log fold change Tl+ flux,R275C/beta4,0.0276 (inactive)
same,log fold change Tl+ flux,R275C/Slo1WT/beta2,0.0386 (inactive)
CC1COc2c(N3CCN(C)CC3)c(F)cc3c(=O)c(C(=O)O)cn1c23 (centres undefined),inhibition,[1],10.8%
same,score,[2],1.04
same,cytochrome c release ratio,[3],1.57
same,inhibition of aggregation,[4],67.8%
same,glutamate uptake change,[5],-4.74%
same,fluorescence ratio,[8],0.99 (inactive)
same,inhibition,[9],-2.27% (inactive)
same,inhibition,[10],2.57% (inactive)
same,fluorescence ratio,[11],0.87 (inactive)
same,inhibition,[12]; [15],-15.2% (inactive) and -4.35% (inactive) and -7.1% (inactive)
same,inhibition,[12]; [16],-17.1% and -18.6% and 40.6%
same,inhibition,[12]; [17],-34.5% and 8.51% and 11.7%
same,inhibition,[12]; [18],-33.9% and 2.31% and 36%
same,inhibition,[12]; [19],-16.9% and 6.16% and -20.4%
same,inhibition,[12]; [20],-20.4% and -8.17% and -11.9%
same,inhibition,"[13]; BGB combo, at 5 µM",-21.1% and 5.47% and 15%
same,inhibition,[13]; at 0.5 µM,-45.4% (inactive) and 10.2% (inactive) and 8.6% (inactive)
same,inhibition,"[13]; cisplatin combo, at 5 µM",-32.1% and -5.63% and 10.7%
same,inhibition,[13]; [21],-54.6% and 19.4% and 13%
same,inhibition,[13]; [22],-40.5% and 0.068% and 0.136%
same,inhibition,"[13]; single agent, at 5 µM",-44.6% and 1.17% and 11.7%
same,inhibition,[14]; at 0.5 µM,-45.9% (inactive) and 3.58% (inactive) and -0.61% (inactive)
same,inhibition,[14]; [23],-68.8% and -8.08% and -9.45%
same,inhibition,[14]; [24],-49.9% and 8% and -6.03%
same,inhibition,[14]; [25],-39.2% and 5.61% and -11.8%
same,inhibition,[14]; [26],-30.4% and 7.76% and -5.54%
same,inhibition,"[14]; single agent, at 5 µM",-34.4% and -4.7% and 18.3%
same,log fold change Tl+ flux,F380Y/beta4,0.0067 (inactive)
same,log fold change Tl+ flux,[7],0.00974 (inactive)
same,log fold change Tl+ flux,R275C,0.0249 (inactive)
same,log fold change Tl+ flux,R275C/beta1,-0.02 (inactive)
same,log fold change Tl+ flux,R275C/beta2Delta,-0.03 (inactive)
same,log fold change Tl+ flux,R275C/beta4,0.0112 (inactive)
same,log fold change Tl+ flux,R275C/Slo1WT/beta2,0.0308 (inactive)
COc1ccccc1OCCNCC(O)COc1cccc2[nH]c3ccccc3c12 (centres undefined),fluorescence ratio,[8],0.92 (inactive)
same,inhibition,[9],1.19% (inactive)
same,inhibition,[10],6.83% (inactive)
same,fluorescence ratio,[11],0.94 (inactive)
same,log fold change Tl+ flux,F380Y/beta4,0.358 (active)
same,log fold change Tl+ flux,[7],0.204 (active)
same,log fold change Tl+ flux,R275C,-0.174 (active)
same,log fold change Tl+ flux,R275C/beta1,0.386 (active)
same,log fold change Tl+ flux,R275C/beta2Delta,0.0657 (inactive)
same,log fold change Tl+ flux,R275C/beta4,0.216 (active)
same,log fold change Tl+ flux,R275C/Slo1WT/beta2,0.0443 (inactive)

# From PubChem BioAssay
